Inconclusive results are not listed. The source made the active and inactive calls. The call rests on the fitted dose curve; in most records, active means well fitted inhibition curve with a large enough effect; inconclusive means small, poorly fitted or top-dose-only effect; inactive means flat fitted curve, though single readings scatter.
How the values were obtained:
Assay in all cases: qHTS profiling for inhibitors of Plasmodium falciparum proliferation (AID 504749); further: nearly all actives have a fitted effect of over 60% in size
Conditions in all cases: P. falciparum in erythrocytes, SYBR Green DNA, 72 h; series mostly up to 28.7 µM
CP238 = test system: CP238
Procedure, shortened: (§1)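 SYBR Green fluorescence (ex 485 nm, em 535 nm) reports parasite DNA after 72 h compound exposure of infected red cells at 0.3% parasitemia, 2.5% hematocrit; signal normalized to 0.29 uM artemisinin and vehicle wells.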

CP247 = test system: CP247
Procedure, shortened: as §1

CP252 = test system: CP252
Procedure, shortened: as §1

CP256 = test system: CP256
Procedure, shortened: as §1

CP260 = test system: CP260
Procedure, shortened: as §1

CP262 = test system: CP262
Procedure, shortened: as §1

CP265 = test system: CP265
Procedure, shortened: as §1

CP266 = test system: CP266
Procedure, shortened: as §1

CP268 = test system: CP268
Procedure, shortened: as §1

CP269 = test system: CP269
Procedure, shortened: as §1

CP286 = test system: CP286
Procedure, shortened: as §1

CP291 = test system: CP291
Procedure, shortened: as §1

CP297 = test system: CP297
Procedure, shortened: as §1

CP305 = test system: CP305
Procedure, shortened: as §1

CP315 = test system: CP315
Procedure, shortened: as §1

CP325 = test system: CP325
Procedure, shortened: as §1

CP329 = test system: CP329
Procedure, shortened: as §1

CP335 = test system: CP335
Procedure, shortened: as §1

DFO2036 = test system: DFO2036
Procedure, shortened: as §1

CP250 = test system: CP250
Procedure, shortened: as §1

Measured: Potency

CCCCCCC(=O)CCCCCC/C=C/C[C@@H](O)[C@H](O)[C@@](N)(CO)C(=O)O
inactive: CP238 | CP247 | CP252 | CP256 | CP260 | CP262 | CP265 | CP266 | CP268 | CP269 | CP286 | CP291 | CP297 | CP305 | CP315 | CP325 | CP329 | CP335 | DFO2036

CN1C(=O)C(O)N=C(c2ccccc2)c2cc(Cl)ccc21 (centres undefined)
inactive: CP238 | CP247 | CP250 | CP252 | CP256 | CP260 | CP262 | CP265 | CP268 | CP269 | CP286 | CP291 | CP297 | CP305 | CP315 | CP325 | CP329 | CP335 | DFO2036

C=C(C)[C@H]1CN[C@H](C(=O)O)[C@H]1CC(=O)O
inactive: CP238 | CP247 | CP250 | CP252 | CP256 | CP260 | CP262 | CP265 | CP269 | CP286 | CP291 | CP305 | CP315 | CP325 | CP329 | DFO2036

From PubChem BioAssay (NCATS)
